According to PubChem BioAssay (Tox21):
Inconclusive results are not listed. The source made the active and inactive calls. Unless noted, calls follow the shape of the full dose curve.

Tests used:
[1] = Nuclear factor erythroid 2-related factor 2/antioxidant responsive element (Nrf2/ARE) small molecule agonists: qHTS cell viability counter screen in human keratinocytes (AID 1919968; active = well fitted curve in the direction sought with a large enough effect in the repeat runs; an effect the other way counts as inactive or inconclusive; also: nearly all actives have a fitted effect of over 55% in size; also: potency is read from the fitted curve at half-maximal effect)
Outline: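 CellTiter-Fluor fluorescence, read 1 h after reagent, gave viability in the same wells as the ARE-luciferase assay. KeratinoSens cells (1,500/well) had 23 h compound exposure at 37 C/5% CO2 following 5 h plating.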

[2] = Nuclear factor erythroid 2-related factor 2/antioxidant responsive element (Nrf2/ARE) small molecule agonists: luciferase reporter gene qHTS assay in human keratinocytes (AID 1919969); also: nearly all actives have a fitted effect of over 35% in size; also: potency is read from the fitted curve at half-maximal effect
[3] = molecular target: Gonadotropin-releasing hormone receptor (Homo sapiens) (UniProt P30968); experiment: Human gonadotropin-releasing hormone receptor (GnRHR) small molecule agonists, calcium flux assay in GnRHR-HEK293 cells (AID 1920063); also: nearly all actives have a fitted effect of over 35% in size; also: potency is read from the fitted curve at half-maximal effect
Outline: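 Agonist mode: compounds at 15 concentrations, in triplicate, went onto calcium dye-loaded GnRHR-HEK293 cells. Intracellular calcium was then followed as 480/540 nm fluorescence at 1 s intervals over 3 min.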

[4] = molecular target: KiSS-1 receptor (Homo sapiens) (UniProt Q969F8); experiment: Human kisspeptin (KISS1R) small molecule agonists, calcium flux assay in KISS1R-HEK293 cells (AID 1920064; active = well fitted curve in the direction sought with a large enough effect in the repeat runs; an effect the other way counts as inactive or inconclusive)
Outline: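 Agonist mode: intracellular calcium rise tracked at 1 s intervals over 3 min (480/540 nm) immediately after compound addition to dye-loaded KISS1R-HEK293 stable cells. Each compound tested at 15 concentrations in triplicate.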

[5] = G protein-coupled receptor (GPCR) small molecule agonists, calcium flux assay: HEK293 wild type cell line counter screen (AID 1920065)
Outline: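 Calcium flux counter screen: compound added in agonist mode at 15 concentrations in triplicate to dye-loaded parental HEK293 cells. Fluorescence (480/540) read kinetically for 3 min; ATP served as positive control.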

[6] = p53 small molecule agonists, cell-based qHTS assay with human liver microsomes (AID 1963577); also: potency is read from the fitted curve at half-maximal effect
Outline: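 p53RE-bla cells, 4,000/well, compound added after 5 h, with human liver microsomes 0.5 mg/mL and NADPH 0.5 mg/mL final; 16 h at 37 C, then LiveBLAzer 2 h RT, fluorescence.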

[7] = p53 small molecule agonists, cell-based qHTS assay with human liver microsomes: qHTS cell viability counter screen (AID 1963579); also: nearly all actives have a fitted effect of over 45% in size; also: potency is read from the fitted curve at half-maximal effect
Outline: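 p53RE-bla cells, 4,000/well, dosed 5 hours after plating, with human liver microsomes (0.5 mg/mL final) plus NADPH (0.5 mg/mL final), 16 hours at 37 C. Viability read as CellTiter-Glo luminescence after 30 min at room temperature.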

[8] = p53 small molecule agonists, cell-based qHTS assay with rat liver microsomes: qHTS cell viability counter screen (AID 1963580); also: nearly all actives have a fitted effect of over 45% in size; also: potency is read from the fitted curve at half-maximal effect
Outline: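 After the beta-lactamase ratio was read, CellTiter-Glo was added to the same wells and luminescence measured at 30 min; cells had been treated 16 h at 37 C with compounds, rat liver microsomes and NADPH (0.5 mg/mL final each).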

[9] = p53 small molecule agonists, cell-based qHTS assay: qHTS cell viability counter screen (AID 1963581); also: nearly all actives have a fitted effect of over 45% in size; also: potency is read from the fitted curve at half-maximal effect
Outline: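 Counter screen read by CellTiter-Glo luminescence (ATP content, 30 min at room temperature), run in the same wells as the beta-lactamase reporter read. HCT-116 p53RE-bla cells saw compounds for 16 h at 37 C.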

[10] = p53 small molecule agonists, cell-based qHTS assay (AID 1963582; active = well fitted activation curve with a large enough effect in the signal ratio in the repeat runs, not every such curve was filed as active; the % refers to the signal ratio)
Outline: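 Read-out is beta-lactamase FRET fluorescence after 2 h at room temperature with LiveBLAzer B/G substrate. p53 response element-bla cells were treated 16 h at 37 C with compounds in DMSO, added 5 h after seeding.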

[11] = molecular target: 5-hydroxytryptamine receptor 2A (Homo sapiens) (UniProt P28223); experiment: 5-hydroxytryptamine receptor 2A (HTR2A) small molecule antagonists, cell-based qHTS assay (AID 1963586); also: nearly all actives have a fitted effect of over 45% in size; also: potency is read from the fitted curve at half-maximal effect
Outline: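 CHO cells stably expressing human HTR2A were plated for 18 h at 37 C, then loaded with calcium dye for 1 h. Compounds were preincubated 5 min at room temperature before DOI (4 nM solution) was added. Kinetic fluorescence was read for 3 min.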

[12] = molecular target: 5-hydroxytryptamine receptor 2A (Homo sapiens) (UniProt P28223); experiment: 5-hydroxytryptamine receptor 2A (HTR2A) small molecule agonists, cell-based qHTS assay (AID 1963587); also: nearly all actives have a fitted effect of over 30% in size; also: potency is read from the fitted curve at half-maximal effect
Outline: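 CHO cells stably expressing human HTR2A, plated 18 h, loaded with calcium dye 1 h at 37 C. Agonist mode: compounds added and intracellular calcium fluorescence recorded kinetically for 2 min at 1 sec intervals.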

[13] = molecular target: Muscarinic acetylcholine receptor M1 (Homo sapiens) (UniProt P11229); experiment: Cholinergic receptor muscarinic 1 (CHRM1) small molecule antagonists, cell-based qHTS assay (AID 1963588); also: nearly all actives have a fitted effect of over 40% in size; also: potency is read from the fitted curve at half-maximal effect
Outline: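 Compounds were tested at 15 concentrations in three independent runs. Dye-loaded CHRM1-CHO cells were exposed 5 min at room temperature before stimulation by acetylcholine added at 50nM. Intracellular calcium was read kinetically on FDSS for 3 min.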

[14] = molecular target: Muscarinic acetylcholine receptor M1 (Homo sapiens) (UniProt P11229); experiment: Cholinergic receptor muscarinic 1 (CHRM1) small molecule agonists, cell-based qHTS assay (AID 1963589); also: nearly all actives have a fitted effect of over 35% in size
Outline: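 Agonist-mode calcium-flux screen: compounds at 15 concentrations, three independent runs, were pin-transferred onto dye-loaded human CHRM1-CHO cells. Fluorescence was then recorded kinetically every second over minutes.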

[15] = cAMP Responsive Elements (CRE) small molecule agonists, cell-based qHTS assay (AID 1963590)
Outline: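 Agonist mode: compound added to CRE-bla HEK 293T cells (2,000/well, 18 h after plating) for 3 h at 37 C/5% CO2. Reporter activity detected via FRET beta-lactamase substrate, 2 h room-temperature loading.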

[16] = molecular target: Beta-2 adrenergic receptor (Homo sapiens) (UniProt P07550); experiment: Adrenergic beta2 receptor (ADRB2) small molecule antagonists, cell-based qHTS assay (AID 1963592); also: nearly all actives have a fitted effect of over 50% in size; also: potency is read from the fitted curve at half-maximal effect
Outline: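 Assay format: CHO-ADRB2 cells, 18-20hr seeding at 37C/5% CO2, then compound plus 1nM isoproterenol agonist mix for 0.5hr RT. Homogeneous time-resolved fluorescence cAMP detection after 1hr, expressed as 665/615 nm ratio.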

[17] = molecular target: D(2) dopamine receptor (Homo sapiens) (UniProt P14416); experiment: Dopamine D2 receptor (DRD2) small molecule antagonists, cell-based qHTS assay (AID 1963595; active = well fitted inhibition curve with a large enough effect in the signal ratio in the repeat runs, with a control signal flat; the % refers to the signal ratio)
Outline: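 Cells were plated and grown for 24 h at 37 °C. Ro20-1724 (0.1 mM final) went in first, then compound for 10 min. NKH477 (200 nM) with quinpirole (12 nM) followed for 30 min at RT, then HTRF detection reagents for 1 h.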

[18] = cAMP Responsive Elements (CRE) small molecule antagonists, cell-based qHTS assay (AID 1963591; active = well fitted inhibition curve with a large enough effect in the signal ratio in the repeat runs, not every such curve was filed as active; the % refers to the signal ratio)
Outline: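 Antagonist mode: compounds are added alongside the adenylyl cyclase activator NKH477 (0.25 uM final) to CRE-bla HEK293T cells for 3 h. LiveBLAzer FRET substrate, 2 h at room temperature, reports bla expression.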

[19] = molecular target: D(2) dopamine receptor (Homo sapiens) (UniProt P14416); experiment: Dopamine D2 receptor (DRD2) small molecule agonists, cell-based qHTS assay (AID 1963594); also: nearly all actives have a fitted effect of over 35% in size
Outline: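 HEK293 cells stably expressing human DRD2, pre-treated with PDE inhibitor Ro20-1724 (0.1 mM final) and compound 10 min at room temperature, then stimulated with NKH477 (200nM […]) for 30 min. cAMP read by HTRF (665/620 nm).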

[20] = p53 small molecule agonists, cell-based qHTS assay with rat liver microsomes (AID 1963578)
Outline: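 p53RE-bla cells, 4,000/well, pre-incubated 5 h, then given compounds plus rat liver microsomes (0.5 mg/mL final) and NADPH (0.5 mg/mL final). Incubation 16 h at 37 C; beta-lactamase reporter read by LiveBLAzer fluorescence after 2 h at room temperature.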

Measured: Potency

Sequence of 5-hydroxytryptamine receptor 2A (Homo sapiens) (P28223 whole entry, looked up): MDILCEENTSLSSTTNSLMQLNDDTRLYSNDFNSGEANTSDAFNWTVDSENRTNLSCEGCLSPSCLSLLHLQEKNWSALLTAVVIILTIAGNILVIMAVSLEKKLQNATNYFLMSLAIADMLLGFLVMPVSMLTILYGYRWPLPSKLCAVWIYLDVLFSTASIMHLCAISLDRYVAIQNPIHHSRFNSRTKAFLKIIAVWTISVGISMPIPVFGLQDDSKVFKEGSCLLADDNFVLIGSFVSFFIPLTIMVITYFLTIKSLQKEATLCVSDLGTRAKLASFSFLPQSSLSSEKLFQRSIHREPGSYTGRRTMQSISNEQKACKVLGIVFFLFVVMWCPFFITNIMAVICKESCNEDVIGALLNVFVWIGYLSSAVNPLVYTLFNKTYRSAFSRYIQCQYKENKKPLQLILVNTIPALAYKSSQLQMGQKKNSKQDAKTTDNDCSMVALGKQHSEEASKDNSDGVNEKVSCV
Sequence of Beta-2 adrenergic receptor (Homo sapiens) (P07550 whole entry, looked up): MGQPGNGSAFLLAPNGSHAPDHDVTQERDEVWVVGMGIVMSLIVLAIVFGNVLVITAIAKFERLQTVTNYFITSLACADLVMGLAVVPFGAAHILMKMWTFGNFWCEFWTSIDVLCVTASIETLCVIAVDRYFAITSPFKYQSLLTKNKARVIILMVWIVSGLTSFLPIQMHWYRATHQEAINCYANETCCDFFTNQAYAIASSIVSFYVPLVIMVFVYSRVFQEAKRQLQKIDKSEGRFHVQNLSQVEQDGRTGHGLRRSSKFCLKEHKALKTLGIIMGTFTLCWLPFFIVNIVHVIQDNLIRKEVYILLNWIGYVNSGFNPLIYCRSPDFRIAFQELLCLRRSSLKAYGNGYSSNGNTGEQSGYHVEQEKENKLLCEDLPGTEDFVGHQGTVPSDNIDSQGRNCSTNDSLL
Sequence of Gonadotropin-releasing hormone receptor (Homo sapiens) (P30968 whole entry, looked up): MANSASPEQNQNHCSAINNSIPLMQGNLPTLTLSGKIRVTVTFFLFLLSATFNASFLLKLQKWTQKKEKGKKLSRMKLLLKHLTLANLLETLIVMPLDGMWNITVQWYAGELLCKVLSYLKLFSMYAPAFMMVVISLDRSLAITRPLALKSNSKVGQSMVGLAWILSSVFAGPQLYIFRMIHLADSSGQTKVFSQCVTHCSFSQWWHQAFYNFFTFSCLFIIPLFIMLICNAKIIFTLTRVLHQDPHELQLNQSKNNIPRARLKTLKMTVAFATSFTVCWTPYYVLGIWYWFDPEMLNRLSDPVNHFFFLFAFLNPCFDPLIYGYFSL
Sequence of D(2) dopamine receptor (Homo sapiens) (P14416 whole entry, looked up): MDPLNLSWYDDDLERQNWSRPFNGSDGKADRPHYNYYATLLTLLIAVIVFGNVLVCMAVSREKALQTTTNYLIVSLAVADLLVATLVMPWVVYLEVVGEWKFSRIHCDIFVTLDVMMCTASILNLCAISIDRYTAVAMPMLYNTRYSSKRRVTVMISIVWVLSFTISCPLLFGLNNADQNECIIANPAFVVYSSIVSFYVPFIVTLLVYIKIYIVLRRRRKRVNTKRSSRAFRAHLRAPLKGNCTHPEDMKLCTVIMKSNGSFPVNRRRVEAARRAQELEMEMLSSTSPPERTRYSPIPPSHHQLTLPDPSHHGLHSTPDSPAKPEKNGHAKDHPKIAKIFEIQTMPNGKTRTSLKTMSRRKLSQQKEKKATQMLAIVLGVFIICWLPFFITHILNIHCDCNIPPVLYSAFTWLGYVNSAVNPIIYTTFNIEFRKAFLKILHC
Sequence of KiSS-1 receptor (Homo sapiens) (Q969F8 whole entry, looked up): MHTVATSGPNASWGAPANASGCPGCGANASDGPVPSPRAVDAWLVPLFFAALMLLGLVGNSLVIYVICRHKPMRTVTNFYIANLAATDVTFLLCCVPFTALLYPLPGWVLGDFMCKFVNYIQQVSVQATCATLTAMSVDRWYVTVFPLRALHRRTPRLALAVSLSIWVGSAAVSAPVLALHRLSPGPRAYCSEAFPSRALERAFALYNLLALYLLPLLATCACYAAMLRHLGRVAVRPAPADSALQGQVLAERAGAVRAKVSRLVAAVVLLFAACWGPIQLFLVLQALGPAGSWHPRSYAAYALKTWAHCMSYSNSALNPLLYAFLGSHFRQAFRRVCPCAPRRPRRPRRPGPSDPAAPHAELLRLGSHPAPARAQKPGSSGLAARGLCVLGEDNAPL
Sequence of Muscarinic acetylcholine receptor M1 (Homo sapiens) (P11229 whole entry, looked up): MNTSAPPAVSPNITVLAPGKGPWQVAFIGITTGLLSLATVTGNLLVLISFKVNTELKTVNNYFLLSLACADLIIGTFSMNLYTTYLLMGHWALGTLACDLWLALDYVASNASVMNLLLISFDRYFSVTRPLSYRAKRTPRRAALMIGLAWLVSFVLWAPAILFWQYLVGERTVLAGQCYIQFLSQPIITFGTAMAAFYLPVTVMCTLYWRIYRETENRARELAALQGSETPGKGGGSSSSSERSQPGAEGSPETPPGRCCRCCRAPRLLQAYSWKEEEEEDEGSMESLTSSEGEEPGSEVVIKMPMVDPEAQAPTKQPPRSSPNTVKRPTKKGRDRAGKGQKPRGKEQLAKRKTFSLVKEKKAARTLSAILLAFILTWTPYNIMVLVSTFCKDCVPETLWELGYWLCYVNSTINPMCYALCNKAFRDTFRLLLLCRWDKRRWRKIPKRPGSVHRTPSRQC

CSc1ccc(C(=O)C(C)(C)N2CCOCC2)cc1
not listed: [18] | [19] | [20]
inactive: all other assays above

Oc1ccc2ccc3cccc4ccc1c2c34
active: [2] 61.1 µM
not listed: [12] | [16] | [17] | [18] | [19] | [20]
inactive: all other assays above

CC1(C)[C@H](C=C(Cl)Cl)[C@@H]1C(=O)O[C@@H](C#N)c1cccc(Oc2ccccc2)c1
not listed: [13] | [17] | [20]
inactive: all other assays above

CC(Oc1cccc(Cl)c1)C(=O)O (stereo unspecified)
not listed: [15] | [16] | [20]
inactive: all other assays above

C=CC(=O)N(C)C
not listed: [10] | [18] | [19] | [20]
inactive: all other assays above

Cc1cccc2sc3nncn3c12
not listed: [14] | [20]
inactive: all other assays above

CCOP(=S)(OCC)SCn1nnc2ccccc2c1=O
active: [6] 3.24 µM
not listed: [9] | [11] | [15] | [18] | [20]
inactive: all other assays above

Oc1ccc(I)cc1
not listed: [9] | [11] | [12] | [13] | [20]
inactive: all other assays above

CSSC
active: [2] 31 µM
not listed: [9] | [15] | [20]
inactive: all other assays above

CCN1CCC2(CC1)COc1cc3c(cc12)N(C(=O)c1ccc(-c2ccc(-c4nnc(C)o4)cc2C)cc1)CC3
active: [1] 25.2 µM | [9] 42.2 µM
not listed: [7] | [8] | [10] | [12] | [13] | [15] | [18]
inactive: all other assays above

CCN1CCCC1CNC(=O)C(O)(c1ccccc1)c1ccccc1 (stereo unspecified)
active: [12] 2.68 µM | [13] 0.0918 µM
not listed: [7] | [9] | [11]
inactive: all other assays above

CCCCc1ccc(O)cc1
not listed: [13] | [14] | [15] | [20]
inactive: all other assays above

COc1cc(CC(C)N)cc2c1OCO2 (stereo unspecified)
active: [12] 1.44 µM | [13] 15.6 µM | [16] 32 µM
not listed: [11] | [20]
inactive: all other assays above

CN1[C@@H]2CC[C@H]1CC(OC(=O)c1cc(Cl)cc(Cl)c1)C2 (stereo partly specified)
not listed: [13] | [17] | [20]
inactive: all other assays above

O=C(CCCN1CCC2(CC1)C(=O)NCN2c1ccccc1)c1ccc(F)cc1
active: [3] 6.01 µM | [16] 1.5 µM
not listed: [9] | [11] | [12] | [17] | [20]
inactive: all other assays above

CC(C)(c1ccc(O)c(-c2ccccc2)c1)c1ccc(O)c(-c2ccccc2)c1
active: [1] 13.7 µM | [7] 18.2 µM | [8] 20.4 µM | [9] 20.4 µM | [11] 18.8 µM
not listed: [10] | [15] | [16] | [17] | [18] | [20]
inactive: all other assays above
